In PubChem BioAssay AID720631 (The Scripps Research Institute Molecular Screening Center, 2013):
The list shows a part of the results. Active and inactive are the calls of the source.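 The calls were made as follows: active = inhibition above the mean of compounds lying within the control limits plus 3 SD (cut at about 16% in these data); inactive = the rest.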

target: Fibrinogen beta chain (Homo sapiens) (UniProt P02675); experiment: Tn6 displacement from DD(E) complex – biochemical, fluorescence polarization, human fibrin, Tn6 probe, confirmation (AID 720631); settings: FP displacement of TRITC-Tn6 peptide from DD(E); at 8.3 µM; active compounds read high; 0% = per-plate median of test wells;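 also: 0% = plate median of compound wells and 100% = inhibitor peptide control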
Sequence (P02675 whole entry, looked up): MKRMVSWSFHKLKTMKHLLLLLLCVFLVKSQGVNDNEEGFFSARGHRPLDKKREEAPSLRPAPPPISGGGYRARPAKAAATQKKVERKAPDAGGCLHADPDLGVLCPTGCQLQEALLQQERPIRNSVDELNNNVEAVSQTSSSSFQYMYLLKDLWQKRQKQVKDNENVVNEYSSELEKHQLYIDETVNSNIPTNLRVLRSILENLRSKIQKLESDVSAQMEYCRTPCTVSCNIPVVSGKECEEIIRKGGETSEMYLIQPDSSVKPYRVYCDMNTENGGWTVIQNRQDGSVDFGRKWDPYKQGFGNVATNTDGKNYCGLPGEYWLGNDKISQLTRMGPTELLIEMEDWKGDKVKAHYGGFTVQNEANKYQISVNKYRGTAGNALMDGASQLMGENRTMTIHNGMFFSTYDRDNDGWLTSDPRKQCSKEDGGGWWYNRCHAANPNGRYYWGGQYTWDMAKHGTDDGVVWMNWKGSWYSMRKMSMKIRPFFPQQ

inhibition, active:
O=C(Nc1cccc(-c2nc3ccccc3[nH]2)c1)c1ccc(C(=O)Nc2cccc(-c3nc4ccccc4[nH]3)c2)cc1 29.2%

inhibition, inactive:
O=c1[nH]n(-c2ccc([N+](=O)[O-])cc2)c(=O)c2ccccc12 12.3%
CN1c2ccc(C=O)c3c(C=O)ccc(c23)N(C)C1(C)C -6.98%
O=C(NCCNc1ccccc1[N+](=O)[O-])c1ccccc1F -1.55%
CCC1C(=O)NCCN1C(=O)c1ccc2nc(Cc3ccc(OC)cc3)oc2c1 (stereo unspecified) -13.1%
Cc1cc2cc(CNC(=O)c3ccc(S(=O)(=O)N4CCOCC4)cc3)ccc2[nH]1 -6.87%
Oc1ccc(N=Cc2sc3ccccc3c2Cl)cc1 -11.2%
CCOC(=O)N1CCN(Cc2nc(N)nc(Nc3ccc(C)cc3)n2)CC1 -3.1%
Cc1ccc(-c2nn(-c3ccccc3)cc2/C=C/C(=O)Nc2cccc(S(N)(=O)=O)c2)cc1 4.74%
O=C(CCl)NNc1cccc(Cl)n1 4.87%
COc1ccc(N2C(=O)NC(NS(=O)(=O)c3ccc(Cl)cc3)(C(F)(F)F)C2=O)cc1 (stereo unspecified) 1.83%
CCc1cc(-c2nnc(SCC(=O)NC3CC3)n2C)cs1 2.54%
Cc1ccc(-c2nc(C)sc2CC(=O)O)cc1 1.06%
O=c1cc(Cn2nnc(-c3ccc(Cl)cc3)n2)nc2sccn12 -6.19%
CCOCC(=O)NCc1ccc2c(c1)cc(C)n2C 0.62%
CONc1nc2nonc2nc1NOC -1.66%
COc1cc(NC(=O)c2ccc(CNc3c(N4CCCC4)c(=O)c3=O)cc2)cc(OC)c1OC -4.66%
Cc1nnsc1S(=O)(=O)Cc1ccccc1Cl -10.5%
Cc1nn(C)cc1N1C(=O)c2cccc3c(N)ccc(c23)C1=O 1.67%
Cc1cc2nc3c(=O)[nH]c(=O)nc-3n(C[C@H](O)[C@H](O)[C@H](O)CO)c2cc1C 12.4%
COc1ccc(Nc2nc(-c3ccccc3)cs2)cc1 -0.61%
CCc1ccccc1NC(=S)Nc1cc(OC)c(NC(=O)C(C)C)cc1OC -4.51%
Cc1cc(C)c2nc(NC(=O)C3CCCO3)sc2c1 (stereo unspecified) 4.35%
COc1ccc(Nc2nc(-c3cccnc3)nc3ccccc23)cn1 -6.63%
Cc1cc2ccccc2n1CCNC(=O)COc1ccc2ccccc2c1 12.1%
Cc1ccc(NC(=O)CN2CCc3ccccc3C2)cc1 -6.7%
